Our source for the growth values is PubChem BioAssay (NCI).

Common to all, as to experiment: NCI-60 one-dose screen, 48 h (100 = growth as untreated, 0 = no growth, -100 = all killed)
Holding throughout (conditions): 10 µM unless noted

The subject of assay [1] is NCI-H23 lung.
Assay [2] deals with NCI-H226 lung.
For assay [3], the system named is NCI-H322M lung.
In assay [4] the test system is HOP-62 NSCLC.
For assay [5], the system named is NCI-H460 lung.
The test system of assay [6] is HOP-92 NSCLC.
Assay [7] relates to NCI-H522 lung.
Assay [8] deals with A549/ATCC NSCLC.
Assay [9] has as its system 786-0 renal.
The subject of assay [10] is COLO 205 colon.

Each structure is given as a SMILES string. About 83,000 compounds went through this panel and 20% of them were active in at least one assay; those are over-represented in the sample as a whole.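 A percent growth of 40 corresponds to 60% growth inhibition; 0 means no net growth; -100 means all cells died. Active threshold: below 10.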 Values without a mark were called inactive. Active and inactive are the calls of the source.

With `NC(=O)NNC(=O)c1ccccc1`, the growth is 103% in assay [1]; 106% in [2]; 109% in assay [3]; 107% in assay [4]; 103% in assay [5]; 103% in assay [6]. Also, the growth in [7] was 107%; in [8] it was 101%; in assay [9], 101%; in assay [10] it was 118%.
`Nc1c(C(=O)Nc2ccccc2)sc2nc3c(cc12)CCC3`: the growth in assay [1] is 87.9%; in assay [2], 85.3%; in [3], 101%; in assay [4] it was 96.4%; in assay [5], 91%; in assay [6] it was 55.6%. Besides, the growth was 83.9% in assay [7], 91.2% in assay [8], 101% in [9] and 108% in [10].
For `CCC(c1ccc(OC)cc1)C(CC)c1ccc(O)c(CN2CCCC2)c1` (stereo not given), the growth was 9.32% (active) in [1]; 31.7% in assay [2]; 14.4% in assay [3]; 30.9% in assay [4]; -47.2% (active) in assay [5]; -34.7% (active) in assay [6]. Further, the growth in assay [7] was 22.8%; in assay [8] it was 33.1%; in assay [9], 4.61% (active); in assay [10] it was -85% (active).
Regarding `Cc1cc(Nc2nc(-c3ccc(F)cc3)nc3ccccc23)n[nH]1`, the growth in assay [1] was 57.3%; in assay [2], 58.6%; in [3], 65.5%; in assay [4], 78.6%; in [5], 35.6%; in [6], 30.5%. In addition, the growth in assay [7] is 27.7%; in [8], 13.8%; in [9], 56.9%; in assay [10], 40.3%.
On to `COc1ccc(-c2nc(-c3ccccc3)c(-c3ccccc3)n2C2CC2)cc1OC1CCCCC1`, for which the growth in assay [1] was 72.6%; in assay [2], 94%; in assay [3] it was 80.4%; in assay [4] it was 85%; in assay [5] it was 30.9%; in [6], 90.2%. The growth in assay [7] is 64.2%; in assay [8], 53.3%; in assay [9], 74%; in assay [10], 79.9%.
Regarding `CCCCCCCC/C=C\CCCCCCCCOc1ccccc1CCOP(=O)(O)OCC[N+](C)(C)C`, the growth was 90.2% in [1]; 95.6% in assay [2]; 106% in assay [3]; 42.1% in assay [4]; 9.07% (active) in [5]; 30.3% in assay [6]. The growth was 39.4% in assay [7], 48.9% in [8], 82.4% in [9] and 58.4% in assay [10].
For `CC(=O)Nc1ccc(S(=O)(=O)N2C(=O)CCC2C(=O)Nc2ccccc2)cc1` (stereo not given), the growth in assay [1] is 38.5%; in [2], 46.9%; in [3], 38%; in [4], 30.3%; in [5], 15.1%; in assay [6], -5.79% (active). Further, the growth was 27.5% in assay [7], 21.3% in [8], 26.2% in assay [9] and 12.1% in assay [10].
On to `O=C(COc1ccccc1)N1N=C(c2ccc(Cl)cc2)CC1c1c[nH]c2ccccc12` (stereo not given), for which the growth was 76.1% in assay [1]; 65.2% in [2]; 86.4% in assay [3]; 66.6% in assay [4]; 47.9% in assay [5]; 62.1% in assay [6]. For the same compound, the growth in assay [7] is 73.9%; in assay [8], 58.4%; in assay [9], 71%; in assay [10] it was 86.9%.
For `CCC1=C[C@@H]2CN(C1)Cc1c([nH]c3ccccc13)[C@@](C(=O)OC)(c1cc3c(cc1OC)N(C=O)[C@H]1[C@@](O)(C(=O)OC)[C@H](OC(C)=O)[C@]4(CC)[C@@H]5C[C@@H]5CN5CC[C@]31[C@@H]54)C2`, the growth in assay [1] is 15.7%; in assay [2], 35.4%; in [3] it was 48.8%; in [4] it was 34%; in assay [5], 6.63% (active); in [6], -16.4% (active). The growth was -0.697% (active) in assay [7], 11% in [8], 25.8% in assay [9] and -78.5% (active) in assay [10].
Consider `COc1ccc(/C=C/C(=O)c2cccc(B(O)O)c2)cc1O`, for which the growth in [1] was 61.9%; in [2], 91.5%; in assay [3] it was 64%; in assay [4], 40.5%; in assay [5] it was 13.8%; in assay [6], 41.4%. For the same compound, the growth was 43.9% in [7], 41.7% in assay [8], 59.1% in assay [9] and 98.3% in assay [10].
`O=C(CN1CCOCC1)Nc1ccc(-c2nc3ccccc3s2)cc1`: the growth in [1] is 99.5%; in assay [2] it was 95%; in assay [3], 100%; in assay [4] it was 106%; in assay [5], 99.7%; in assay [6] it was 83.3%. For the same compound, the growth in assay [7] was 94.5%; in assay [8], 93.8%; in assay [9] it was 101%; in assay [10], 115%.
Take `COc1ccc(/C(=N\O)c2cc(OC)c(OC)c(OC)c2)c(OC)c1N`: the growth in assay [1] was 34.7%; in assay [2], 78.2%; in [3], 48.4%; in assay [4], 39.7%; in assay [5], 6.35% (active); in assay [6], 78.7%. Also, the growth in [7] was -9.39% (active); in assay [8], 43.2%; in [9] it was 34.7%; in [10], -0.741% (active).
`CC(C)C[C@H](NC(=O)[C@H](Cc1ccccc1)n1ccc(N2CCCCC2)cc1=O)B(O)O`: the growth was 19.7% in assay [1]; -68.7% (active) in [2]; 70.7% in assay [3]; 13.1% in [4]; 34.7% in assay [5]; -10.1% (active) in [6]. For the same compound, the growth in assay [7] is -7.97% (active); in [8] it was 19%; in [9], 28%; in assay [10], 28.9%.
